Test results reported in PubChem BioAssay (NCI).
Values joined by “and” are separate entries in the source; they are usually repeats but may differ in a detail not shown here. Equal values may be shown once. Compounds without any hit were thinned out: in the full panel of roughly 79,000, 15% have a hit. Active and inactive are the calls of the source. No stated cut-off is given here; in the data, active means growth inhibition above about 70%; inactive means the rest.

Assay: NCI Yeast Anticancer Drug Screen. Data for the rad50 strain (AID 155);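 further: 0% = growth of vehicle-only cultures of the same strain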
Settings: S. cerevisiae rad50 strain growth inhibition; at 50.0 µM; active compounds read high
How it was run: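 Cells are treated with compound, grown, and their growth is then scored against vehicle-only cultures of the same repair-deficient yeast strain.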
In the case of `Nc1ccccc1C(=O)Oc1ccccn1`, the growth inhibition is reported as 7.45% (inactive). For `COc1ccc2c(c1O)-c1cc(O)cc3c1C(C2)NCC3` (stereo not given), the growth inhibition was 13.7% (inactive). With `CN1CCCC(OC(=O)C(c2ccccc2)C2(O)CCCC2)C1` (stereo not given) the growth inhibition was 30.6% (inactive). With `NC(=O)c1ccc(NN=O)nc1` the growth inhibition was -10.4% (inactive). With `CC(=O)[O-].[Ni].c1ccc(/C(=N\Nc2ccccn2)c2ccccn2)cc1` the growth inhibition was 19.8% (inactive). In the case of `[N-]=[N+]=CC(=O)OCC(N)C(=O)O` (stereo not given), the growth inhibition is reported as 4.5% (inactive). For `CCN1C2CCC1CC(=O)C2`, the growth inhibition was 0.95% (inactive). With `C[CH2][Sn]([CH2]C)([O]C(=O)c1ccc(F)cc1)[O]C(=O)c1ccc(F)cc1` the growth inhibition was 30.5% (inactive). In the case of `CCCN=Cc1ccccc1O.CCCN=Cc1ccccc1O.[Ni]`, the growth inhibition is reported as 37.5% (inactive). In the case of `C#CCOC(C(=O)OC1CCN(C)CC1)(c1ccccc1)c1ccccc1`, the growth inhibition is reported as -3.5% (inactive). In the case of `CCOC(CNC(=O)c1ccc(S(=O)(=O)F)cc1)OCC`, the growth inhibition is reported as -4.4% (inactive). For `NS(=O)(=O)c1ccc([As]=O)cc1` (stereo not given), the growth inhibition was -17.4% (inactive). With `CSCCC(N)P(C)(=O)O` (stereo not given) the growth inhibition was -16.4% (inactive). For `NC1(O)C(=O)NC(=O)NC1=O`, the growth inhibition was -21.4% (inactive). For `COc1cc(C2CNCc3cc(OC)c(O)cc32)ccc1O` (stereo not given), the growth inhibition was 0.05% (inactive). In the case of `O=[N+]([O-])c1cc(/C=N\NC(=S)NC2CN3CCC2CC3)ccc1Cl` (stereo not given), the growth inhibition is reported as 22.5% (inactive). With `NC(=NC(c1ccccc1)c1ccccc1)N[N+](=O)[O-]` the growth inhibition was -4.1% (inactive). With `COc1ccc(NC(=O)C(=O)C(CC2C(=O)NC(=S)NC2=O)C(=O)c2ccc3ccccc3c2)c([N+](=O)[O-])c1` (stereo not given) the growth inhibition was -10.7% (inactive). For `CCOC(=O)/C(=C/c1ccc[nH]1)P(=O)(OCC)OCC`, the growth inhibition was -28.6% (inactive). For `O=C(O)C1C2Cc3ccccc3C21` (stereo not given), the growth inhibition was 18.1% (inactive). With `N=C(N)c1nn[nH]n1` the growth inhibition was -18.9% (inactive). For `O=P(O)(O)C(O)c1ccccc1` (stereo not given), the growth inhibition was -20.1% (inactive). With `O=P1(C(Cl)Cl)OCCCO1` the growth inhibition was -9.35% (inactive). In the case of `COc1cccc(N2C(=O)C3C(C2=O)C2(Cl)C(Cl)=C(Cl)C3(Cl)C2(Cl)Cl)c1` (stereo not given), the growth inhibition is reported as 58.4% (inactive). With `COC(C)CCOC(=O)Cc1ccccc1` (stereo not given) the growth inhibition was 16.1% (inactive). In the case of `N#CC(C#N)=Cc1ccc(Cl)cc1`, the growth inhibition is reported as 13.6% (inactive) and 9.25% (inactive). For `Cc1ccc(-n2cnc3c(N(CCCl)CCCl)ncnc32)cc1`, the growth inhibition was 10.3% (inactive). With `CCCC1CC=CCC12C(=O)NC(=O)NC2=O` (stereo not given) the growth inhibition was -4.7% (inactive). In the case of `N#Cc1ccc(CCl)cc1`, the growth inhibition is reported as 39.1% (inactive). In the case of `O=S(=O)(O)O/N=C(\Cc1ccccc1)SC1OC(CO)C(O)C(O)C1O` (stereo not given), the growth inhibition is reported as -2.45% (inactive). For `Cc1nc2ccc(Br)cc2c(=O)n1-c1ccc(N)cc1`, the growth inhibition was -25.9% (inactive). For `Cc1cccc(C=NCCOCCOCCN=Cc2cccc(C)c2O)c1O.[Ni]`, the growth inhibition was -8.3% (inactive). In the case of `CCC1(CCNC(=O)CNC(C)=O)C(=O)NC(=O)NC1=O`, the growth inhibition is reported as 3.3% (inactive). With `CN1CCOC(c2ccccc2)c2ccsc2CC1` (stereo not given) the growth inhibition was 17.2% (inactive). For `O=NN1CCNCC1`, the growth inhibition was -20.1% (inactive) and -11.3% (inactive). In the case of `CN1C(=O)NC(C)(c2cccc(N(CCCl)CCCl)c2)C1=O` (stereo not given), the growth inhibition is reported as 5.5% (inactive). In the case of `CC1(CCl)COP(=O)(NN)OC1` (stereo not given), the growth inhibition is reported as 3.95% (inactive). With `CCOC(=O)/C=C1\Nc2ccccc2C(c2ccccc2)=NC1OC(C)=O` (stereo not given) the growth inhibition was 39.1% (inactive). With `O=C(N=[C-]c1ccc[oH+]1)c1cccnc1.O=C(N=[C-]c1ccc[oH+]1)c1cccnc1.[Ni+2]` the growth inhibition was -24.7% (inactive). For `O=c1oc2cc(O)ccc2c(O)c1C(c1ccccn1)c1c(O)c2ccc(O)cc2oc1=O`, the growth inhibition was 12.6% (inactive).
